Screening data deposited in PubChem BioAssay by National Center for Advancing Translational Sciences (NCATS).
TrxR1 substrate – substrates of rat thioredoxin reductase 1. O89049. purified TrxR1 substrate turnover, NADPH consumption readout. Potency, µM (highest dose often 114 µM), inactives show at the top dose activity change, negative = substrate turnover. 390,000 tested, 0.01% active. AID 588456; also: potency is read from the fitted curve at half-maximal effect; nearly all actives have a fitted effect of over 50% in size
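Rat TrxR1, dispensed at 90 nM, was prereduced with 400 uM NADPH (final) for 5 min at ~22 deg C, then incubated with compound 15 min before 400 uM selenite. A first-read NADPH fluorescence drop versus no-compound background flagged substrates.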
PI4K2A inh – PI4K2A (human) kinase inhibition. purified PI4K2A, ADP-Glo luminescence, 1 h; active compounds read low. activity change, negative = inhibition, % at 76.9 µM. 420,000 tested, 0.13% active; in the data active = activity change below about -50%; inconclusive = mostly about -30% to -49%;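 also: -100% = wells without enzyme as full effect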
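PI4K2A activity was measured by ADP-Glo luminescence: enzyme (4 ug/mL stock) and phosphatidylinositol (1.2 mM stock) in Tris pH 7.5/MgCl2/EGTA/Triton X-100 buffer were reacted with ATP (300 microM stock) for one hour at ambient temperature.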
PKM2 act – PKM2 (human) enzyme activation; P14618; purified PKM2, Kinase-Glo ATP luminescence, activation; response scale: 0% is enzyme alone, no compound; Potency, µM (series often up to 57.5 µM), for the others: at the top dose activation, actives largely listed as activators; 260,000 tested, 0.34% active; also: potency is read from the fitted curve at half-maximal effect; nearly all actives have a fitted effect of over 55% in size
Target sequence (P14618 whole entry, looked up): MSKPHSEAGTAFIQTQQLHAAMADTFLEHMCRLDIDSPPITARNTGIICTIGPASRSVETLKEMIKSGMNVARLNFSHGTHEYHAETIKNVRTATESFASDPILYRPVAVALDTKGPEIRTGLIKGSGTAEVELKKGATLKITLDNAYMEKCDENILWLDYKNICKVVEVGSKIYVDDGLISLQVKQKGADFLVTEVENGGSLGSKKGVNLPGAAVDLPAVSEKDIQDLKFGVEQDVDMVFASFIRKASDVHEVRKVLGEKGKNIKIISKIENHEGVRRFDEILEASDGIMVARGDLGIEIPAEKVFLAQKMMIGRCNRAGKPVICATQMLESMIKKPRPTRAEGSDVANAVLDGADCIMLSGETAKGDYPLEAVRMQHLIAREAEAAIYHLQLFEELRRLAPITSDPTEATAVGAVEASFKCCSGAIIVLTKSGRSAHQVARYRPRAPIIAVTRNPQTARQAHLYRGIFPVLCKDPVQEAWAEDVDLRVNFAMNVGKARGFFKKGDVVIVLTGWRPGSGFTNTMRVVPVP
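hPK-M2, >95% pure; 0.1 mM ADP / 0.5 mM PEP final; imidazole pH7.2 buffer w/ 7 mM MgCl2, 50 mM KCl; 1 h RT; Kinase-Glo lum. Intermediate enzyme activity for dual inhibitor/activator qHTS.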
TrxR1 inh – rat TrxR1 inhibition; O89049; recombinant rTrxR1, NADPH fluorescence consumption, selenite substrate; Potency, µM (highest dose often 114 µM), without a hit: at the top dose activity change, negative = inhibition, most hits filed as inhibitors; 390,000 tested, 1% active; AID 588453; also: potency is read from the fitted curve at half-maximal effect; nearly all actives have a fitted effect of over 65% in size
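Rat TrxR1 (90 nM in the dispensed reagent) was pre-reduced with 400 uM NADPH for 5 min at room temperature, then incubated with compound for 15 min. After 400 uM selenite was added, NADPH fluorescence (Ex 340/Em 450 nm) was followed for 8 min.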
GALK inhibitor – galactokinase (human) inhibition. Potency, µM (titrated, usually from 57.5 µM), for the others: top-dose activity change, negative = inhibition, most hits filed as inhibitors. 270,000 tested, 0.007% active. Purified GALK, Kinase-Glo residual ATP luminescence. AID 1868. P51570; also: potency is read from the fitted curve at half-maximal effect
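Kinase-Glo Plus luminescence measured ATP left after a 1 h room-temperature reaction. The reaction used 5 nM GALK, 100 uM galactose and 35 uM ATP at pH 8.0 (20 mM HEPES, 5 mM MgCl2, 60 mM NaCl, 1 mM DTT, 0.01% BSA).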
* hit, by the source's call; ? = inconclusive; . = not tested or not shown; ! = not active in a repeat; [ ] = another dose, or the depositor's remark. Shown are actives, neighbours in structure and some others; about 1.2% of the full set was active somewhere. Unless noted, calls follow the shape of the dose curve; as a rule, active = well fitted curve in the direction sought with a large enough effect; inconclusive = small, poorly fitted or top-dose-only effect, or another doubt; inactive = no such curve, though single readings can be large; an effect the other way counts as inactive or inconclusive. Unless noted, % is scaled to controls: 0 for no effect and ±100 for the full control effect.

SMILES	TrxR1 substrate	PI4K2A inh	PKM2 act	TrxR1 inh	GALK inhibitor
CS(=O)(=O)N[C@@H]1C[C@@H]2O[C@H](CO)CC[C@@H]2O[C@@H]1CCc1ccc(-c2ccccc2F)cc1	.	-2	.	.	.
CCN1C(=O)[C@H]2[C@@H](c3ccc(-c4ccc(OC)cc4)c(OC)c3)N[C@@](Cc3ccccc3)(C(=O)OC)[C@H]2C1=O	24%	-3	.	43%	.
CCC/C=C(\CCC)C(NS(=O)(=O)c1cccs1)c1ccc(C(=O)OC)cc1 (stereo unspecified)	.	.	1%	.	.
CCCN1CCN(CCCNC(=O)c2cnn(-c3ccc(F)cc3)c2-n2cccc2)CC1	1%	-2	.	0%	.
Cc1ccc(S(=O)(=O)Cc2ccc(C(=O)N3CCc4ccccc4C3)o2)cc1	-7%	-13	-13%	71µM*	-1%
COc1ccc(C(NC(=O)/C=C/c2ccco2)c2ccc(OC)c(OC)c2)cc1 (stereo unspecified)	-8%	1	12%	50µM*	0%
COc1ccc(N2C(c3ccsc3)=Cc3cc4c(cc3C2c2c[nH]c3ccccc23)OCO4)cc1 (stereo unspecified)	.	-3	.	.	.
CCOC(=O)c1cc2c(=O)n3cccc(C)c3nc2n(Cc2ccco2)c1=NC(=O)c1ccccc1	3%[11.4 µM]	-5	-2%	56µM*!	-4%
O=C(COC(=O)c1ccc([N+](=O)[O-])o1)Nc1ccc(N2CCOCC2)cc1	2%	-10	.	?	.
Cc1ccc(/C=C/C(=O)N2CCc3ccccc32)o1	-5%	-17	9%	3.2µM*	1%
O=C(O)c1cc(N/N=C/c2ccc3c(c2)OCO3)ccc1Cl	-7%	-12	-4%	-8%	0%
Cc1ccsc1C1NC(=O)c2c(sc3c2CCCC3)N1 (stereo unspecified)	0%	-5	-13%	45µM*	1%
CC(C)c1ccc(S(=O)(=O)c2nnn3c2nc(N2CCOCC2)c2sccc23)cc1	23%	-4	.	37%	.
COCCCN1C(=O)[C@H](CC(=O)NCCC(C)C)[C@]2(C(=O)OC)CCCCC=C12	.	0	.	.	.
CCNC(=O)N1CCN(/[N+]([O-])=N/Oc2ccc([N+](=O)[O-])cc2[N+](=O)[O-])CC1	-7%	.	.	14µM*	.
Cc1cc(C)nc(SCc2nnc(SCC(=O)NCc3ccco3)n2-c2ccccc2)n1	-2%	-3	0%	50µM*	2%
CCCC[C@H]1C2CC(OC(=O)Nc3cccc(F)c3)C(C2)[C@H]2CCCCN21 (stereo partly specified)	.	6	.	.	.
O=C(O)C[C@@H]1C(=O)O[C@@H]2C(COC(=O)c3cc(O)c(O)c(O)c3)O[C@@H](OC(=O)c3cc(O)c(O)c(O)c3)[C@@H](OC(=O)c3cc(O)c(O)c4c3[C@H]1[C@H](O)C(=O)O4)[C@H]2OC(=O)c1cc(O)c(O)c(O)c1 (stereo partly specified)	.	.	?	.	14µM*
CC1CCCCC1NC(=O)NC(=O)COC(=O)c1nccnc1N (stereo unspecified)	413%	-2	.	?	.
CCS(=O)(=O)c1oc(-c2ccc(F)cc2)nc1S(=O)(=O)c1ccccc1	8%	39	.	0.5µM*	.
Cc1cccc(NC(=O)c2cn(-c3ccccc3)nc2-c2ccccc2)c1C	-11%	-2	.	-3%	.
O=C(c1ccccc1)c1ccc2nc(-c3ccco3)c(-c3ccco3)nc2c1	5%[57.1 µM]	?	3%	2.8µM*	-5%
COc1ccc(-c2nc3ccc(NC(=O)COC(C)=O)cc3c(=O)n2Cc2ccccc2)cc1COc1ccc(NC(C)=O)cc1	-1%	.	.	35µM*	.
COC(=O)N1C(=O)[C@@](CC(C)C)(c2ccccc2)N1C(=O)OC	.	.	3%	.	.
CCN(CC)c1ccc(/C=N/Nc2ccccc2)c(O)c1	-7%	-3	3%	8.9µM*	2%
SMILES	TrxR1 substrate	PI4K2A inh	PKM2 act	TrxR1 inh	GALK inhibitor
Cc1ccc(C(=O)Oc2ccc(C(O)CNC(C)(C)C)cc2OC(=O)c2ccc(C)cc2)cc1 (stereo unspecified)	.	2	.	.	.
C#CCNC(=O)C[C@H]1C[C@@]2(C(=O)OC)C(=C[C@H](COCc3ccccc3)O[C@@H]2C)N(Cc2cccc3ccccc23)C1=O	.	1	.	.	.
Cc1c(C(=O)c2no[n+]([O-])c2C(=O)c2cnn(C)c2C)cnn1C	-5%	-1	14%	1.3µM*	6%
CC1CCCCC1NC(=O)NC(=O)CCl (stereo unspecified)	5%	2	1%	40µM*	1%
Oc1c(C(Nc2ccccn2)c2ccccc2)ccc2cccnc12 (stereo unspecified)	-4%	.	.	50µM*	.
CN(C)CC/C=C1\c2ccccc2COc2ccccc21	6%[57.1 µM]	2	5%	32µM*!	-2%
CN1C(=O)/C(=C/c2cn(CC(=O)N3CCCCC3)c3ccccc23)NC1=S	-3%	-6	.	?	-7%
Clc1ccccc1Cn1nnc2c(NCC3CC3)ncnc21	9%	4	8.9µM*	22%	3%
CN(C)c1oc(-c2ccc(Cl)cc2)nc1S(=O)(=O)c1ccccc1	1%	-1	9%	35µM*	2%
Cn1cnnc1Sc1cc(N2CCN(S(=O)(=O)c3ccc4ccccc4c3)CC2)ccc1[N+](=O)[O-]	-15%	-1	0.35µM*	-14%	1%
COC(=O)[C@@]1(Cc2ccc(F)cc2)[C@H]2c3cc(C(=O)N4CCCC4)n(Cc4ccc(C)o4)c3C[C@H]2CN1C(=O)c1ccccc1	.	-5	13µM*	.	.
CCCCCOC(=O)Nc1ccc(S(=O)(=O)Nn2cnnc2)cc1	1%	0	4.5µM*	34%	-1%
Cc1ccc(-n2c(=O)c3ccccc3n(CC(=O)Nc3cccc(C(F)(F)F)c3)c2=O)cc1	-1%	2	.	13%	.
O=S1(=O)c2ccc(N3CC[C@@H](O)C3)cc2O[C@H]2CCN1C2	.	-2	.	.	.
CN(C)NC(=S)Nc1cccc(Cl)c1	1%	-2	-2%	6%	-4%
C(C#CCCCCCCCCC[n+]1ccccc1)#CCCCCCCCCC[n+]1ccccc1	0%	0	0%	56µM*	11%
O=c1c2c3c(sc2[nH]c(=S)n1Cc1ccco1)CCC3	-4%	-11	11µM*	?	-7%
O=C1N=C(N2CCOCC2)S/C1=C/c1ccc(-c2ccccc2Cl)o1	-16%	4	4%	-16%	0%
COCCN(CCOC)Cc1c(O)ccc2c1O/C(=C\c1ccc(C)o1)C2=O	?	-1	.	50µM*	-2%
Cc1cccc(-c2nc(SCCCOc3ccccc3Cl)n3[nH]c(=O)cc3n2)c1	26%[57.1 µM]	3	.	12%[57.1 µM]	.
C=CCn1c(SCC)nc2ccccc2c1=O	-3%	.	.	8%	.
Brc1ccc(C2Nc3cccc4cccc(c34)N2)cc1	-9%	-4	.	?	.
CC(=O)OCC1=C(C(=O)O)N2C(=O)C(NC(=O)CC(C)c3ccccc3)C2SC1 (stereo unspecified)	7%	-6	.	-16%	.
Cc1cc2c(cc(C(=O)OCC(=O)NCc3ccco3)n2C)s1	-2%	-9	12%	-15%	2%
COc1ccc(C(=O)c2cn(Cc3ccc(F)cc3)c3ccc(C)cc3c2=O)cc1	-5%	0	.	11%	.
